Inconclusive results are not listed. Calls of active or inactive are those of the source. Unless noted, calls follow the shape of the dose curve; as a rule, active = well fitted curve in the direction sought with a large enough effect in the repeat runs; inconclusive = weak or mixed curves; inactive = no such curve, though single readings can be large; an effect the other way counts as inactive or inconclusive.
What was measured:
[1] = qHTS assay to identify small molecule HDAC inhibitors - cell viability counter screen (AID 1259365); also: series mostly up to about 92 µM; nearly all actives have a fitted effect of over 50% in size
How it was run: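 Luminescence from CellTiter-Glo, developed 30min at room temperature, reports viability of wild-type HCT-116 cells treated 2hr with compounds at 37 C and 5% CO2 after overnight plating.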

[2] = qHTS assay to identify small molecule agonists of the sonic hedgehog signaling (Shh) pathway - cell viability counter screen (AID 1259366); also: nearly all actives have a fitted effect of over 50% in size
How it was run: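 Cytotoxicity counter screen run in the same wells as the Shh reporter assay. NIH/3T3 cells carrying a Gli1 response element–driven luciferase were treated with DMSO-dissolved compounds for 24hr, and live-cell protease activity was measured with CellTiter-Fluor.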

[3] = qHTS assay to identify small molecule antagonists of the sonic hedgehog signaling (Shh) pathway - cell viability counter screen (AID 1259367); also: nearly all actives have a fitted effect of over 55% in size
How it was run: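 Conditioned medium drove Shh signaling in 3T3 Gli1-Luc cells exposed to compounds at 37C and 5% CO2. Viability was determined from CellTiter-Fluor fluorescence, with reagent incubated 1 hr after 23 hr of treatment.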

[4] = qHTS assay to identify small molecule agonists of the sonic hedgehog signaling (Shh) pathway (AID 1259368; calls by dose curve;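 also: NIH/3T3-derived 3T3Gli1-Luc cells carrying a stable Gli1-driven firefly luciferase reporter; series mostly up to about 92 µM; nearly all actives have a fitted effect of over 15% in size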)
How it was run: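 Luminescence was read after 30 min at room temperature with luciferase reagent. Before that, 3T3Gli1-Luc cells (NIH/3T3 clone, stable Gli1-Luc reporter; 2,000/well) were exposed to compounds for 24 hr at 37C, 5% CO2, compounds being added 4 hr post-plating.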

[5] = qHTS assay to identify small molecule agonists of the androgen receptor (AR) signaling pathway in the presence of an antagonist - cell viability counter screen (AID 1259379);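 also: MDA-kb2 human breast cancer cells carrying an MMTV luciferase reporter; series mostly up to about 92 µM; nearly all actives have a fitted effect of over 25% in size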
How it was run: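 Cytotoxicity counter-screen run in the same wells as the nilutamide-challenged (3.0 µM final) AR agonist assay in MDA-kb2 cells. Compounds tested at 15 concentrations for 16 h, 37 °C without CO2; CellTiter-Fluor fluorescence read.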

[6] = qHTS assay to identify small molecule agonists of the estrogen receptor beta (ER-beta) signaling pathway - cell viability counter screen (AID 1259380); also: nearly all actives have a fitted effect of over 30% in size
How it was run: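 Cell viability counter screen: CellTiter-Glo luminescence (30 min, room temperature) measured in the same wells as the beta-lactamase readout, after 16 hr compound exposure at 37C of ER-beta-bla HEK293T cells in 2% charcoal-stripped FBS medium.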

[7] = target: Androgen receptor (Homo sapiens) (UniProt P10275); assay: qHTS assay to identify small molecule agonists of the androgen receptor (AR) signaling pathway in the presence of an antagonist (AID 1259381; calls by dose curve; also: nearly all actives have a fitted effect of over 15% in size)
How it was run: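 Agonist-mode confirmation run against 3.0 uM final nilutamide: compounds titrated at 15 concentrations onto MDA-kb2 MMTV-luciferase reporter cells. Luminescence measured with ONE-Glo following 16 hr incubation, 37C, 0% CO2.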

[8] = target: Estrogen receptor beta (Homo sapiens) (UniProt Q92731); assay: qHTS assay to identify small molecule agonists of the estrogen receptor beta (ER-beta) signaling pathway (AID 1259377; active = well fitted activation curve with a large enough effect in the signal ratio in the repeat runs, not every such curve was filed as active; the % refers to the signal ratio)
How it was run: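 HEK293T ER-beta-UAS-bla; 2% charcoal-stripped FBS; cells pre-incubated 6 hr, compound 16 hr, 37C/5% CO2; LiveBLAzer B/G FRET substrate 2 h RT; fluorescence intensity read.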

[9] = target: Estrogen receptor beta (Homo sapiens) (UniProt Q92731); assay: qHTS assay to identify small molecule antagonists of the estrogen receptor beta (ER-beta) signaling pathway (AID 1259378; active = well fitted inhibition curve with a large enough effect in the signal ratio in the repeat runs, not every such curve was filed as active; the % refers to the signal ratio)
How it was run: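 ER-beta-UAS-bla HEK293T (GripTite) cells in 2% charcoal-stripped FBS medium were preincubated 6 hr at 37C, dosed with compound, then stimulated with 1 nM E2 (final) for 16 hr; beta-lactamase reporter read by B/G FRET fluorescence after 2 hr substrate loading.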

[10] = qHTS assay to identify small molecule antagonists of the sonic hedgehog signaling (Shh) pathway (AID 1259369; calls by dose curve; also: nearly all actives have a fitted effect of over 45% in size)
How it was run: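 Antagonist mode: compound added to 3T3 Gli1-Luc cells followed by conditioned-medium stimulation, 24 h at 37 C, 5% CO2. Inhibition taken as loss of Gli1-driven luciferase luminescence.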
% is scaled to controls: 0 for no effect and ±100 for the full control effect.

Androgen receptor (Homo sapiens), sequence (P10275 whole entry, looked up): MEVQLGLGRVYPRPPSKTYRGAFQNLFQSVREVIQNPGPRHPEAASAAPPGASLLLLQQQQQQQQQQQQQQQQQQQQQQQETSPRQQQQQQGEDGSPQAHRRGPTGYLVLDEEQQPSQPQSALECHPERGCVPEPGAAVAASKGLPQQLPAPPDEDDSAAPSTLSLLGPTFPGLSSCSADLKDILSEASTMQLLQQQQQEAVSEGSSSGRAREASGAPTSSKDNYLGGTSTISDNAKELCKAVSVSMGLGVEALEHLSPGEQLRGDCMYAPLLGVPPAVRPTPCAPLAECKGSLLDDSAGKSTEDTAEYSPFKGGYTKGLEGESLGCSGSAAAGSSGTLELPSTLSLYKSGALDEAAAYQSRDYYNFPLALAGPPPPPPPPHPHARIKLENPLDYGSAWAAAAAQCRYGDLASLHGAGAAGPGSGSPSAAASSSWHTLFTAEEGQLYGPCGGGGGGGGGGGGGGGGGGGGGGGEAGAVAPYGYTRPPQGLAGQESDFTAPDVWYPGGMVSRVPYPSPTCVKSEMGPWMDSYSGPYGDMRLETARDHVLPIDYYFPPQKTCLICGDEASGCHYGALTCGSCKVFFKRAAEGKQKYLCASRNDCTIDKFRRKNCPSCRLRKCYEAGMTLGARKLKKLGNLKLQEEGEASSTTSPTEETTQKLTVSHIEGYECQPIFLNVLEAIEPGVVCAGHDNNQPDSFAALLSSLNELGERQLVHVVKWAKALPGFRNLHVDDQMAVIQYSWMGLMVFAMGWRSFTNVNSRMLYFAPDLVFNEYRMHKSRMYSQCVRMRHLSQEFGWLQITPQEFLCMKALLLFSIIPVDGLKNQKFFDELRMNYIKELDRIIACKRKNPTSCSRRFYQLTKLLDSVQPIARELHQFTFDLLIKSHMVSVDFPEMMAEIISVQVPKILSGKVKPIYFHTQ
Estrogen receptor beta (Homo sapiens), sequence (Q92731 whole entry, looked up): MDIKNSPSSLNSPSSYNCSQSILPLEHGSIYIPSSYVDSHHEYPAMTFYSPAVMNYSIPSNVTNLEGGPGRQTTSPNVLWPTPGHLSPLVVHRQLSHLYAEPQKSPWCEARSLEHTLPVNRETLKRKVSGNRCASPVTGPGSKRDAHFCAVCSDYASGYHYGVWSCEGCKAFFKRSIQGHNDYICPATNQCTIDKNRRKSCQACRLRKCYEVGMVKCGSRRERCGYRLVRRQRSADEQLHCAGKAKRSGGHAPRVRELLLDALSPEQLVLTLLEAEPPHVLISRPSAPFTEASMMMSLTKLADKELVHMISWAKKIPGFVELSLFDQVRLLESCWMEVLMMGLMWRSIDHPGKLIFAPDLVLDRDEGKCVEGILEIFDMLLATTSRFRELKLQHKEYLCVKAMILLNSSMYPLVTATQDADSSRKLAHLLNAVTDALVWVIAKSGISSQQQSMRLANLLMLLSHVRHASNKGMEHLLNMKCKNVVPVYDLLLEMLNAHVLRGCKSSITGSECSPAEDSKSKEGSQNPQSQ

O=C(O)CCNC(=O)c1ccccc1
inactive: outcome [1] | Potency [2] | Potency [3] | outcome [4] | Potency [5] | outcome [6]

Cc1ncc([N+](=O)[O-])n1CC(O)CCl (centres undefined)
inactive: outcome [1] | Potency [2] | Potency [3] | outcome [4] | Potency [5] | outcome [6] | outcome [7]

CN(C1CCCCC1)S(=O)(=O)c1ccccc1N
inactive: outcome [1] | Potency [2] | Potency [3] | outcome [4] | Potency [8] | Potency [5] | outcome [6]

C=CCCCCCCCCCCC
inactive: activity change, negative = cytotoxicity [1] 4.34% [at 8.39 µM] | viability change, negative = cytotoxic [2] 3.1% [at 8.39 µM] | viability change, negative = cytotoxic [3] 2.53% [at 8.39 µM] | activity change [4] 0.0597% [at 8.39 µM] | activity change, negative = cytotoxicity [5] 0.376% [at 8.39 µM] | activity change, negative = cytotoxicity [6] -6.43% [at 8.39 µM] | activation [7] 2.68% [at 8.39 µM]

CCCOCCOCCOCCO
inactive: outcome [1] | Potency [2] | Potency [3] | outcome [4] | Potency [8] | outcome [9] | Potency [5] | outcome [6] | outcome [7]

CO[Si](CCCCl)(OC)OC
inactive: outcome [1] | Potency [2] | outcome [4] | Potency [10] | Potency [8] | outcome [9] | Potency [5] | outcome [6]

CCC1COC(=O)O1 (centres undefined)
inactive: outcome [1] | Potency [2] | Potency [3] | outcome [4] | Potency [5] | outcome [6]

CC(Cl)COP(=O)(OCC(C)Cl)OCC(C)Cl (centres undefined)
inactive: outcome [1] | Potency [2] | Potency [3] | outcome [4] | Potency [8] | outcome [9] | Potency [5] | outcome [6]

NS(=O)(=O)c1cc2c(cc1Cl)NC(C(Cl)Cl)NS2(=O)=O (centres undefined)
inactive: outcome [1] | Potency [2] | Potency [3] | outcome [4] | Potency [8] | Potency [5] | outcome [6]

O=S(=O)(O)CCO
inactive: outcome [1] | Potency [2] | Potency [3] | outcome [4] | outcome [9] | Potency [5] | outcome [6]

CCCCCCCC/C=C\CCCCCCCC(=O)OC[C@@H](O)[C@H]1OC[C@H](O)[C@H]1O
inactive: outcome [1] | Potency [2] | outcome [4] | Potency [10] | Potency [8] | outcome [9] | Potency [5] | outcome [6]

O=C1OC(=O)c2cc(Oc3ccc4c(c3)C(=O)OC4=O)ccc21
inactive: outcome [1] | Potency [2] | Potency [3] | outcome [4] | outcome [9] | Potency [5] | outcome [6] | outcome [7]

CCCCC(=O)N(C)C
inactive: outcome [1] | Potency [2] | Potency [3] | outcome [4] | outcome [9] | Potency [5] | outcome [6]

CCCCCCCCCCCCOC(C)=O
inactive: outcome [1] | Potency [2] | Potency [3] | outcome [4] | Potency [8] | outcome [9] | Potency [5] | outcome [6]

CCCCCC1Nc2cc(C(F)(F)F)c(S(N)(=O)=O)cc2S(=O)(=O)N1 (centres undefined)
inactive: outcome [1] | Potency [2] | Potency [3] | outcome [4] | Potency [8] | Potency [5] | outcome [6]

Nc1ccc(S(=O)(=O)Nc2ccccn2)cc1
inactive: outcome [1] | Potency [2] | Potency [3] | outcome [4] | Potency [8] | outcome [9] | Potency [5] | outcome [6] | outcome [7]

CCCCCCCC[Si](OCC)(OCC)OCC
inactive: outcome [1] | Potency [2] | outcome [4] | Potency [10] | Potency [8] | outcome [9] | Potency [5] | outcome [6]

CCCCC[Si](OCC)(OCC)OCC
inactive: outcome [1] | Potency [2] | Potency [3] | outcome [4] | Potency [8] | Potency [5] | outcome [6] | outcome [7]

CCCCOC(=O)[C@@H](C)Oc1ccc(Oc2ccc(C(F)(F)F)cn2)cc1
inactive: outcome [1] | Potency [2] | outcome [4] | Potency [10] | Potency [8] | outcome [9] | Potency [5] | outcome [6]

CC(=O)Nc1ncc([N+](=O)[O-])s1
inactive: outcome [1] | Potency [2] | Potency [3] | outcome [4] | Potency [5] | outcome [6]

CCC(C)(CCC(C)C)C(=O)[O-].CCC(C)(CCC(C)C)C(=O)[O-].[Zn+2] (centres undefined)
inactive: outcome [1] | Potency [3] | outcome [4] | Potency [5] | outcome [6]

CC(C)(CO)[C@@H](O)C(=O)NCCCO
inactive: outcome [1] | Potency [2] | outcome [4] | Potency [10] | Potency [8] | Potency [5] | outcome [6]

NCCc1ccn[nH]1
inactive: outcome [1] | Potency [2] | outcome [4] | Potency [10] | Potency [8] | outcome [9] | Potency [5] | outcome [6]

O=C(O)c1ccccc1C(=O)Nc1ccc(S(=O)(=O)Nc2nccs2)cc1
inactive: outcome [1] | Potency [2] | outcome [4] | Potency [8] | Potency [5] | outcome [6] | outcome [7]

NS(=O)(=O)c1ccccc1OC(F)(F)F
inactive: outcome [1] | Potency [2] | outcome [4] | Potency [10] | Potency [8] | outcome [9] | Potency [5] | outcome [6]

OC[C@@H](O)[C@H](O)[C@@H](O)[C@@H](O)CO
inactive: outcome [1] | Potency [2] | outcome [4] | Potency [10] | Potency [5] | outcome [6]

C=CCOc1cc(Cl)ccc1C(=O)NCCN(CC)CC
inactive: outcome [1] | Potency [2] | outcome [4] | Potency [10] | Potency [8] | Potency [5] | outcome [6]

OCCCCCCCl
inactive: outcome [1] | Potency [2] | outcome [4] | Potency [8] | outcome [9] | Potency [5] | outcome [6]

— PubChem BioAssay (Tox21)
